From the supplement of paper PMC11624193, “Coupling cellular drug-target engagement to downstream pharmacology with CeTEAM” (Nature Communications, 2024)
Counter-ions that a name gives are not always drawn. Unmarked numbers belong to inactive results.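 Rule for the calls: active = log2 fold change beyond 2 SD from the library mean after excluding viability outliers; inactive = within 2 SD.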

What follows are molecules tested against PARP1 L713F-nLuc biosensor (HCT116) (UniProt P09874) (assay: PARP1 L713F-nLuc/akaLuc ratio relative to DMSO control (biosensor stabilization) (fold change); higher = more PARP1 biosensor stabilization (target engagement / stabilizer), active = hit call of the paper). Conditions: stock concentration (mM; final µM = stock mM x 1): 10; 24 h.
Sequence of PARP1 L713F-nLuc biosensor (HCT116) (P09874 whole entry L713F, looked up): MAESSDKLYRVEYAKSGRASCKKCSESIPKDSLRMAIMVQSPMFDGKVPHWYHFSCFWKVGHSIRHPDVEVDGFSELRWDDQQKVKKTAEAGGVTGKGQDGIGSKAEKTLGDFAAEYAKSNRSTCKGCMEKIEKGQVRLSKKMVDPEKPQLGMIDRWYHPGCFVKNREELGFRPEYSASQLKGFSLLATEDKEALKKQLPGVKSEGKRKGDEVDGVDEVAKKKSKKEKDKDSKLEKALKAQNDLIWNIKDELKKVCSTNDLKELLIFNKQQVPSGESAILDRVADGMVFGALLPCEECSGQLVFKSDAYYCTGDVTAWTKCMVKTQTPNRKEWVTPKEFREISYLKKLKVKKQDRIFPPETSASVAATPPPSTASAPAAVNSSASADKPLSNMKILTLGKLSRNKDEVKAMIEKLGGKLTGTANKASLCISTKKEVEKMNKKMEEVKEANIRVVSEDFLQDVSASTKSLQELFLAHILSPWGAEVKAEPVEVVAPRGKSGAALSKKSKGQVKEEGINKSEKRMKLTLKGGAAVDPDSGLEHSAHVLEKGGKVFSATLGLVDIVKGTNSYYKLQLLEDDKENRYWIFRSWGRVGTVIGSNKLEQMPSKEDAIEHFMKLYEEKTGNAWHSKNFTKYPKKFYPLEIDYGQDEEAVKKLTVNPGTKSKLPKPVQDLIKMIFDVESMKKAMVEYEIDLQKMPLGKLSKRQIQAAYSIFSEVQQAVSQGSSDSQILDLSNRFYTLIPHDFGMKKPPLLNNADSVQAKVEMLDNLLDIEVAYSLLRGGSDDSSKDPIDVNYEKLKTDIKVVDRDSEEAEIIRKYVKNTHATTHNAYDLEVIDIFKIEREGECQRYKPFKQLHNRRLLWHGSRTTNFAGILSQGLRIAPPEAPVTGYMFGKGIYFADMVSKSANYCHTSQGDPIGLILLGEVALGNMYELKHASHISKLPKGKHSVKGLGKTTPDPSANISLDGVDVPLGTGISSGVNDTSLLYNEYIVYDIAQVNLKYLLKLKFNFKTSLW

Compound	PARP1 L713F-nLuc/akaLuc ratio
Cc1nn2c([nH]c(=O)c3cccnc32)c1C#N	0.851
CN(C)CCCCC(=O)Nc1ccc(NC(=S)NC(=O)c2ccc(C(C)(C)C)cc2)cc1 [Tenovin-6 (Hydrochloride)]	0.665
CC(C)c1c(-c2ccccc2)nc2c(C#N)c[nH]n2c1=O	0.786
N#Cc1cc(F)cc(Oc2ccc(S(=O)(=O)C(F)F)c3c2CC(F)(F)[C@H]3O)c1	0.774
CNC(=O)CN1CCC(Oc2cc3c(Nc4cccc(Cl)c4F)ncnc3cc2OC)CC1 [Sapitinib (AZD8931)]	0.797
COCCNCc1ccc(-c2cc3nccc(Oc4ccc(NC(=O)C5(C(=O)Nc6ccc(F)cc6)CC5)cc4F)c3s2)nc1 [Sitravatinib (MGCD516)]	1.48
CNCCN(C)Cc1c[nH]nc1-c1ccc(O[C@H]2C[C@H](OCCC3CCOCC3)C2)cc1	0.64
C[C@H](Nc1cc(-c2cnn(C)c2)cc(Nc2cnccn2)n1)c1ccc(F)cc1 [Ilginatinib (maleate)]	0.614
N#Cc1cc2cc(CN3CCC(Nc4ncnc5sc(CC(F)(F)F)cc45)CC3)ccc2[nH]1	1.05
Cc1cc(F)c(C(=O)Nc2cccc(-c3nncn3C(C)C)n2)cc1-n1cnc(C2CC2)c1 [Selonsertib (GS-4997)]	0.908
COc1ccc(C2(CNC(=O)c3ccc(NC(=O)c4ccco4)cc3)CCOCC2)cc1	1.23
O=C(Nc1ccnc(NC(=O)C2CC2)c1)c1c(Cl)cccc1Cl	1.13
CS(=O)(=O)c1ccc(-c2nnc(/C=C/c3nnc(-c4ccc(C#N)cc4)o3)n2-c2ccccc2Cl)nc1	0.886
CC1(C)CNc2cc(NC(=O)c3cccnc3NCc3ccncc3)ccc21 [Motesanib Diphosphate (AMG-706)]	1.5
O=S(=O)(NCCSSCCNS(=O)(=O)c1cc(Cl)ccc1Cl)c1cc(Cl)ccc1Cl	1.18
CC1(C)c2cccc(C(=O)NO)c2CN1c1cnc(C(F)(F)F)cn1	0.913
O=C(c1cncc(Br)c1)N1CCC(N2CCCC2)CC1	1.73
NC(=O)[C@@H]1CCCc2c1[nH]c1ccc(Cl)cc21 [(R)-Selisistat]	0.592
O=C(NOCCO)c1ccc2cncn2c1Nc1ccc(I)cc1F	0.421
CCN(C(=O)CO)[C@H]1CN(/C(=N\C#N)Nc2cccc(OC(F)F)c2)N=C1c1ccc(Cl)c(Cl)c1	1.37

Compound	PARP1 L713F-nLuc/akaLuc ratio
CNC(=O)c1ccc2cc([C@@]3(O)CCn4cncc43)ccc2c1 [TAK-700 (Orteronel)]	0.776
CN1CCN(c2cccc(Nc3nc4c(-c5ccc(S(C)(=O)=O)cc5)cccn4n3)c2)CC1	0.968
O=[N+]([O-])c1c(Nc2cc(F)cc(Cl)c2)ccc2nonc12	1.45
COc1nc(Nc2cc(S(C)(=O)=O)ccc2N[C@@H](c2cccc3c2OC(F)(F)O3)c2ncccc2Cl)nc(N2CCNCC2)n1	0.707
CCC(CC)(NC(=O)C(C)C)C(=O)N[C@@H](CCCN=C(N)N)C(=O)NC1(C(=O)NC(c2ccc(F)cc2)c2ccc(F)cc2)CCCC1	0.991
O=C(Nc1cccnc1)N1CCC(Cc2cccc(Oc3ccc(C(F)(F)F)cn3)c2)CC1	0.451
COc1ccc2c(c1O)OC(C)(C)c1c-2ccc2c1C(=O)N(c1ccc(C(=O)c3ccccc3)cc1)C2=O [Ampkinone]	1.18
Nc1nc(Nc2ccc(S(N)(=O)=O)cc2)nn1C(=O)c1c(F)cccc1F	0.483
C[C@@H](COCCC(=O)N1CCN(c2ncc(C(F)(F)F)cn2)CC1)Nc1cn[nH]c(=O)c1C(F)(F)F	2.09
CC(C)(O)c1ccc(-c2nc3c(F)cc(F)cc3c(=O)[nH]2)cc1 [Tankyrase-IN-2]	2.95 (active)
C=CC(=O)Nc1cccc(Nc2nc(Nc3ccc(N4CCN(C(C)=O)CC4)cc3OC)ncc2C(F)(F)F)c1 [Rociletinib (CO-1686, AVL-301)]	0.886
CNS(=O)(=O)Nc1nccc(Cc2c(C)c3ccc(Oc4ncccn4)cc3oc2=O)c1F	0.435
CN(C)CCOc1ccc(/C(=C(/CCCl)c2ccccc2)c2ccccc2)cc1 [Toremifene Citrate]	0.791
CCn1c(C(=O)N(C2CC2)C2CC2)cc2c3c(ncn3C)c(Nc3cc(C)n(C)n3)nc21	1.01
Cc1cc(Nc2nc(CC3(C(=O)O)CCN(C(=O)c4cccc(Cl)c4Cl)CC3)ccc2F)n[nH]1	1.6
CCS(=O)(=O)N1CC(CC#N)(n2cc(-c3ncnc4[nH]ccc34)cn2)C1	0.444
O=C(NCC1(c2nc(-c3ccccc3)cs2)CCOCC1)c1cccc(-c2noc(C(F)(F)F)n2)c1	0.465
COc1cc2c(Oc3ccc4[nH]c(C)cc4c3F)ncnc2cc1OCCCN1CCCC1 [Cediranib (AZD2171)]	1.46
CCN(c1cc(-c2ccc(CN3CCOCC3)cc2)cc(C(=O)NCc2c(C)cc(C)[nH]c2=O)c1C)C1CCOCC1 [Tazemetostat (hydrobromide)]	0.726
